Source: PubChem BioAssay (NCI)
Compounds without any hit were thinned out: in the full panel of roughly 83,000, 20% have a hit.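 Growth was measured after 48 h exposure to one concentration of compound in 96-well plates. Values under 10 count as active.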 Values without a mark were called inactive. Active and inactive are the calls of the source.

Test system: MDA-MB-468 breast
Assay: NCI-60 one-dose screen, 48 h (100 = growth as untreated, 0 = no growth, -100 = all killed)
Settings: 10 µM unless noted

Structure (SMILES) | growth
CCCSc1nc(Nc2ccc(/C(C)=N\NC(N)=S)cc2)c(C#N)c(-c2ccc(OC)cc2)n1 | 93.1%
COCc1nc(NS(=O)(=O)c2ccc(N)cc2)nc(C)c1Br | 99.1%
COc1cc(OC)c(/C=C/c2cc[n+](C)c3ccccc23)c(OC)c1 | -20.6% (active)
O=C1/C(=C\c2ccc(Cl)cc2)CN(C(=S)Nc2ccccc2)C/C1=C\c1ccc(Cl)cc1 | -64.4% (active)
O=C(c1ccc(F)c(Cl)c1)N1c2ccccc2Sc2ccccc21 | 63.1%
CC(C)(C)[Si](C)(C)OC1[C@@H](O[Si](C)(C)C(C)(C)C)[C@@H](CNC(=O)NC(=O)CCl)O[C@H]1n1cnc2c(NC(=O)Nc3ccccc3)ncnc21 (stereo partly drawn) | -64.6% (active)
C#CCN(C)CCCOc1ccc(NC(=O)CCCCCCCCC(=O)NO)cc1Cl | 27.6%
CC1(C)CC[C@]2(C(=O)O)CC[C@]3(C)C(=CC[C@@H]4[C@@]5(C)CC[C@H](NOCCCN)C(C)(C)[C@@H]5CC[C@]43C)[C@@H]2C1 | -45.6% (active)
Cc1ccc(NC2=C(Cl)C(=O)c3nc(C)ccc3C2=O)cc1 | -81.9% (active)
COc1ccc(/C=C/C(=O)c2c(C)nc3ccccc3c2/C=C/c2ccccc2)c(OC)c1 | 87%
COc1ccc(C2=NN(C(C)=O)C(c3cn(-c4ccccc4)nc3-c3ccc(Cl)cc3)C2)cc1 (stereo not drawn) | -1.41% (active)
N#CC1(C#N)C(c2cccs2)NC(c2cccs2)C1(C#N)C#N (stereo not drawn) | 104%
C=C1C(=O)O[C@H]2[C@H]1CC/C(COC(=O)NCc1cc(OC)cc(OC)c1)=C\CC[C@@]1(C)O[C@@H]21 | 10.2%
